Assay results reported in PubChem BioAssay AID588579 (National Center for Advancing Translational Sciences (NCATS), 2011).
Values joined by “and” are separate entries in the source; they are usually repeats but may differ in a detail not shown here. Equal entries are not always repeated. Screen size: about 400,000 compounds; about 2,200 (0.55%) were called active. Inconclusive results (about 1%) are left out. The full list was thinned out, with actives kept by preference. Unmarked numbers belong to inactive results. Calls come from the whole dose curve; as a rule, active = well fitted inhibition curve with a large enough effect; inconclusive = small, poorly fitted or top-dose-only effect, or another doubt; inactive = no such curve, though single readings can be large or run the other way. Positions of bridges follow the written chain, without caps; N, C: chain ends. Residues, ends and D or L forms follow the SMILES beside them.

target: DNA polymerase kappa (Homo sapiens) (UniProt Q9UBT6); assay: qHTS for Inhibitors of Polymerase Kappa; settings: purified Pol kappa, fluorescent DNA synthesis assay, 10 min; series mostly up to 107 µM; activity, negative = inhibition: at the top concentration
Sequence (Q9UBT6 whole entry, looked up): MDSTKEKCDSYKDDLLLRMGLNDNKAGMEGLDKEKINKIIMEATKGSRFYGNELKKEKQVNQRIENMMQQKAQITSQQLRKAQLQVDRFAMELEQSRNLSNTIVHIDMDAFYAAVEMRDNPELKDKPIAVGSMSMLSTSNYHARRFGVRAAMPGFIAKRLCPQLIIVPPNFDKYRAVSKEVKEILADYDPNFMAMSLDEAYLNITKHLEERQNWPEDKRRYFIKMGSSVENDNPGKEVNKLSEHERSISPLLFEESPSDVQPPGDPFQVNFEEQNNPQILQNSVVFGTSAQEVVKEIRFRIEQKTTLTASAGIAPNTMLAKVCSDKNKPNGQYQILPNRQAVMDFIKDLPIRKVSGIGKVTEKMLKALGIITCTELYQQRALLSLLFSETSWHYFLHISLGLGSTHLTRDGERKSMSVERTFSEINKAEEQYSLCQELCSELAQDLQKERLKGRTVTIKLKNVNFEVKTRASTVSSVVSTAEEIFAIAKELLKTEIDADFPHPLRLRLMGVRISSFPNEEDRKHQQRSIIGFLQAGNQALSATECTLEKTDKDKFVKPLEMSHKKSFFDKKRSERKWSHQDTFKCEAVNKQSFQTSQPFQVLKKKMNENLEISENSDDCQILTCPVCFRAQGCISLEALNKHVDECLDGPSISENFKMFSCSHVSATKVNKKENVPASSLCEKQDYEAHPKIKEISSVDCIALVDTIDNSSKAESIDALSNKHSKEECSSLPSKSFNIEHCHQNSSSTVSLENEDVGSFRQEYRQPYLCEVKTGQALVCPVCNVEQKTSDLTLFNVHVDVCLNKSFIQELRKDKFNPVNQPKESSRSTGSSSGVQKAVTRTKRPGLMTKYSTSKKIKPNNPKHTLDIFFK
Method in brief: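 10 nM Pol kappa preincubated 15 min at room temperature with compounds, then reaction started with substrate at 50 nM final. Fluorescence read kinetically at 0 and 10 min; buffer-only wells served as negative control.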
% is set by controls: 0 for no effect and ±100 for the full control effect; potency is the fitted concentration of half-maximal effect.

SMILES	activity, negative = inhibition	Potency
C=C1C=C(C(F)F)n2ncc(C(=O)NCCc3ccccc3OC)c2N1	1.69%	
O=C(Nc1cccc(F)c1)N1CC2(CCN(C(=O)c3cnccn3)CC2)C1	4.72% [at 60.1 µM]	
COc1ccc2[nH]c(C(=O)N/N=C/c3cc(OC)c(OC)c(OC)c3)cc2c1		50.1 µM (active)
CCN(CC)Cc1nc2sc(C)c(C)c2c(=O)[nH]1	3.84%	
C[C@@H](O)[C@@H]1NC(=O)[C@H](CCCCN)NC(=O)[C@H](Cc2c[nH]c3ccccc23)NC(=O)[C@H](Cc2ccccc2)NC(=O)[C@H](Cc2ccccc2)NC(=O)[C@H](CC(N)=O)NC(=O)[C@H](CCCCN)NC(=O)[C@@H](NC(=O)[C@@H]2CCCN2)CSSC[C@@H](C(=O)N[C@@H](CCCCN)C(=O)O)NC(=O)[C@H](CO)NC(=O)[C@H](CO)NC(=O)[C@H](Cc2ccccc2)NC1=O (H-PCKNFFWKTFSSCK-OH; disulfide 2-13)	12.8% [at 60.1 µM]	
CCOC(=O)C1C/C(=C\C(C)=O)c2cccc(C(F)(F)F)c2O1 (stereo not drawn)	-16%	
CO/N=C(\C(=O)N[C@@H]1C(=O)N2C(C(=O)O)=C(COC(C)=O)CS[C@H]12)c1csc(N)n1 (stereo in doubt)		35.5 µM (active) and 79.4 µM (active) and 39.8 µM (active)
Nc1ccc(/C=C/c2ccnc3ccccc23)c([N+](=O)[O-])c1	-5.61%	
C=CCOC(=O)C(=C)C	16.8% [at 60.1 µM]	
COc1ccc(S(=O)(=O)NC(C)c2ccccc2)cc1C(=O)N1CCCCC1 (stereo not drawn)	-6.85%	
Cc1ccc(C(=O)O)cc1-c1ccc(/C=C2\SC(=O)N(CC(=O)Nc3ccc4c(c3)OCO4)C2=O)o1		28.2 µM (active)
CN1CCN(/[N+]([O-])=N/Oc2ccc([N+](=O)[O-])cc2[N+](=O)[O-])CC1	-12%	
COc1ccc(CC(=O)Nc2sc(Cc3ccccc3)c(C)c2C(N)=O)cc1	-3.59%	
Cc1cccc(C)c1NC(=O)NC1=CCCN1C	0.19% [at 19.4 µM]	
O=c1/c(=C/c2ccc(CNS(=O)(=O)c3ccccc3)o2)sc2n1CCN=2	3.56% [at 60.1 µM]	
N#Cc1ccc[n+](CC(=O)c2ccc(O)c(O)c2)c1		0.891 µM (active)
COc1ccccc1-n1c(=S)[nH]c2c(sc(=S)n2-c2ccc(C)cc2C)c1=O	-7.54%	
CN(CCOc1ccccc1)C(=O)c1cc(-c2ccco2)nc2ccccc12		79.4 µM (active)
COc1ccc(/C=C/c2ccnc3ccccc23)cc1OC	-24%	
COCCn1c(SCC(=O)N2CCCCCC2)nc2c(c1=O)SCC2	-18.2%	
Cc1ccccc1NC(=O)CN1C(=O)N/C(=C\c2cccn2-c2cccc(C(=O)O)c2)C1=O		14.1 µM (active)
CCCCCCCC/C=C\CCCCCCCC(=O)OC[C@H](CO)OC(C)=O	0.528% [at 19.4 µM]	
CCOCCOC(=O)C(C)Oc1ccc(Oc2ncc(C(F)(F)F)cc2Cl)cc1 (stereo not drawn)	0.515% [at 60.1 µM]	
CC1(C)O[C@@H]2C[C@@H]3[C@H]4C[C@@H](F)C5=CC(=O)C=C[C@]5(C)[C@@]4(F)[C@@H](O)C[C@]3(C)[C@]2(C(=O)CO)O1	-1.08% [at 60.1 µM]	
NC(=O)Nc1ccc(/C=C/c2ccnc3ccccc23)cc1	3.65%	
Brc1cccc[n+]1Cc1cccc(C[n+]2ccccc2Br)c1	-18.2%	
N#Cc1cccc(-c2nc3cnc(N4CCNCC4)nc3n(C3CC3)c2=O)c1	-9.7% [at 60.1 µM]	

SMILES	activity, negative = inhibition	Potency
CCOC(=O)c1cc2cc(-c3c(C(=O)OCC)oc4cc(O)cc(O)c4c3=O)ccc2o1	-9.29%	
CS(=O)(=O)c1ccc2c(c1)SC1=NC(=O)/C(=C/c3ccco3)C(=N)N12		35.5 µM (active)
Cc1cccc(-c2cc(=O)c3cc(C)ccc3o2)c1	-11.6% [at 19.4 µM]	
Cc1cccc(CNc2ccnc(-c3cccnc3)n2)c1	-9.88% [at 60.1 µM]	
CCOC(OCC)OCC	11.2% [at 60.1 µM]	
C=C1C(=CC=C2CCC[C@@]3(C)[C@@H]2CC[C@H]3[C@H](C)CCCC(C)C)C[C@@H](O)C[C@@H]1O	-13.8% [at 19.4 µM]	
Cn1c(N)c(C(=O)COC(=O)c2ccccc2NCc2ccco2)c(=O)n(C)c1=O	6.37%	
OCC(CO)NC1C[C@](O)(CO)[C@@H](O)[C@H](O)[C@H]1O (stereo partly drawn)	-3.61% [at 60.1 µM]	
Cc1ccc(S(=O)(=O)N2CCCC2C(=O)OCc2nc3sc(C)c(C)c3c(=O)[nH]2)cc1 (stereo not drawn)	-2.3%	
Cc1nc2cnc(N3CCN(C)CC3)nc2n(CCC#N)c1=O	0.485% [at 60.1 µM]	
CC(C)(C)c1ccc(C(=O)C[n+]2cccc3cc(Cl)ccc32)cc1	17.1%	
Cc1cc(C(=O)OCC(=O)NCc2ccco2)c(C)n1-c1ccccc1		79.4 µM (active)
COc1cc(/C=C2\C(=N)N3N=C(CC(=O)N4CCOCC4)SC3=NC2=O)cc(OC)c1OC		31.6 µM (active)
CC(C)(C)n1ncc2c(=O)n(Cc3ccc(C(=O)c4ccccc4)cc3)cnc21	10.6%	
COc1ccccc1OCCOc1ccc(/C=C2\C(=N)N3N=C(C)SC3=NC2=O)cc1	-11.3%	
Cc1cc[n+](C2CCCCC2)cc1	4.95%	
Cc1cccc(CN2Cc3cccc4c3[C@H](C=CC4)CC2=S)c1	-2.46%	
COc1ccc(CC(N)C(=O)NC2C(O)[C@H](n3cnc4c(N(C)C)ncnc43)O[C@@H]2CO)cc1 (stereo partly drawn)	3.17% [at 19.4 µM]	
O=C(c1cc2cc(Br)cc(Br)c2oc1=O)N1CCOCC1	-6.06%	
CN(C(=O)CSc1nnc(NC(=O)Nc2ccccc2)s1)c1ccccc1	-11.2% [at 60.1 µM]	
NC(=O)C(=O)N/N=C/c1ccc([N+](=O)[O-])o1	1.45% [at 60.1 µM]	
COc1cccc(Cn2c(=O)cnc3cncnc32)c1	3.62% [at 60.1 µM]	
COc1ccc(-c2nc3cnc(OC)nc3n(Cc3ccc(F)cc3)c2=O)cc1	1.16% [at 60.1 µM]	
CCN(Cc1ccncc1)C(=O)[C@@H](CO)c1ccccc1	-2.15% [at 12 µM] and -8.7% [at 19.4 µM]	
O=C1COc2ccc(-c3csc(-c4ccc(Cl)cc4)n3)cc2N1	-13.5%	
CC(C)C1=CC2=CC[C@@H]3[C@](C)(CO)CCC[C@]3(C)C2CC1 (stereo partly drawn)	-20.7% [at 60.1 µM]	
